Results from PubChem BioAssay (Tox21).
“And” between values parts separate entries of the source, which are not always exact repeats. Equal entries are not always repeated. Results filed as inconclusive are left out. A structure can be active in one record and inactive in another. The source made the active and inactive calls. Unless noted, calls follow the shape of the dose curve; as a rule, active = well fitted curve in the direction sought with a large enough effect in the repeat runs; inconclusive = weak or mixed curves; inactive = no such curve, though single readings can be large; an effect the other way counts as inactive or inconclusive.

What was measured:
[1] = qHTS assay to identify small molecule antagonists of the sonic hedgehog signaling (Shh) pathway (AID 1259369; calls by dose curve; also: nearly all actives have a fitted effect of over 45% in size; also: potency is read from the fitted curve at half-maximal effect)
Summary of the method: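 Antagonist mode: compound added to 3T3 Gli1-Luc cells followed by conditioned-medium stimulation, 24 h at 37 C, 5% CO2. Inhibition taken as loss of Gli1-driven luciferase luminescence.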

[2] = molecular target: Estrogen receptor beta (Homo sapiens) (UniProt Q92731); test: qHTS assay to identify small molecule agonists of the estrogen receptor beta (ER-beta) signaling pathway (AID 1259377; active = well fitted activation curve with a large enough effect in the signal ratio in the repeat runs, not every such curve was filed as active; the % refers to the signal ratio)
Chain of Estrogen receptor beta (Homo sapiens) (Q92731 whole entry, looked up): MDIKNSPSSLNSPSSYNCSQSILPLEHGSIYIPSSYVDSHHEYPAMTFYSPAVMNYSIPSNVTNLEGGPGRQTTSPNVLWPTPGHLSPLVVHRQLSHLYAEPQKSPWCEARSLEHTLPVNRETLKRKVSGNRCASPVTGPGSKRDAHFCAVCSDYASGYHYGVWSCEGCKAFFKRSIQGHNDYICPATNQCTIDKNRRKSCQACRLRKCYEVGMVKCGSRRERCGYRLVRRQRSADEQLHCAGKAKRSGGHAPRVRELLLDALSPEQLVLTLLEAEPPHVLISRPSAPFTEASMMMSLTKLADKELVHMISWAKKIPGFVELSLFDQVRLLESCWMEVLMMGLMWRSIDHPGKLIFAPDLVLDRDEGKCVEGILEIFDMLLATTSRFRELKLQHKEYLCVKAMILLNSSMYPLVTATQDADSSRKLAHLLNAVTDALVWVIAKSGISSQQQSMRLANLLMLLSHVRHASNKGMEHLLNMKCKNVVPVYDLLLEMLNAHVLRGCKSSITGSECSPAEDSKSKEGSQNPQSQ
Summary of the method: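 A UAS-controlled beta-lactamase reporter in ER-beta-UAS-bla HEK293T cells reports receptor activation. Compounds act for 16 hr at 37C in 2% charcoal-stripped serum, and a FRET substrate is read by fluorescence after 2 hours.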

[3] = molecular target: Estrogen receptor beta (Homo sapiens) (UniProt Q92731); test: qHTS assay to identify small molecule antagonists of the estrogen receptor beta (ER-beta) signaling pathway (AID 1259378; active = well fitted inhibition curve with a large enough effect in the signal ratio in the repeat runs, not every such curve was filed as active; the % refers to the signal ratio; also: potency is read from the fitted curve at half-maximal effect)
Summary of the method: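 Antagonist mode: compounds added to beta-lactamase reporter HEK293T ER-beta-UAS cells stimulated with E2 (1nM final), 16 hr at 37C. LiveBLAzer B/G FRET substrate, 2 hours room temperature, fluorescence read-out.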

[4] = qHTS assay to identify small molecule agonists of the androgen receptor (AR) signaling pathway in the presence of an antagonist - cell viability counter screen (AID 1259379); also: nearly all actives have a fitted effect of over 25% in size; also: potency is read from the fitted curve at half-maximal effect
Summary of the method: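 Cytotoxicity counter-screen run in the same wells as the nilutamide-challenged (3.0 µM final) AR agonist assay in MDA-kb2 cells. Compounds tested at 15 concentrations for 16 h, 37 °C without CO2; CellTiter-Fluor fluorescence read.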

[5] = qHTS assay to identify small molecule agonists of the estrogen receptor beta (ER-beta) signaling pathway - cell viability counter screen (AID 1259380); also: nearly all actives have a fitted effect of over 30% in size; also: potency is read from the fitted curve at half-maximal effect
Summary of the method: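 Cell viability counter screen: CellTiter-Glo luminescence (30 min, room temperature) measured in the same wells as the beta-lactamase readout, after 16 hr compound exposure at 37C of ER-beta-bla HEK293T cells in 2% charcoal-stripped FBS medium.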

[6] = qHTS assay to identify small molecule antagonists of the estrogen receptor beta (ER-beta) signaling pathway - cell viability counter screen (AID 1259382); also: nearly all actives have a fitted effect of over 55% in size; also: potency is read from the fitted curve at half-maximal effect
Summary of the method: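 Cytotoxicity was measured in the same wells by CellTiter-Glo luminescence after 30 min at room temperature. Cells were ER-beta-bla HEK293T in charcoal-stripped serum, given compound together with 1 nM E2 and incubated 16 h at 37C.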

[7] = qHTS assay to identify small molecule agonists or antagonists of the thyroid stimulating hormone receptor (TSHR) signaling pathway - wild type cell line counter screen (AID 1259384; calls by dose curve)
Summary of the method: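 Counter screen in untransfected Hek293: compounds (15-point titration, triplicate) plus phosphodiesterase inhibitor Ro20-1724 added after 18 h plating; 30 min RT. Intracellular cAMP via competitive d2/cryptate immunoassay, 1 h incubation.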

[8] = qHTS assay to identify small molecule agonists of the estrogen receptor alpha (ER-alpha) signaling pathway in the presence of an antagonist - cell viability counter screen (AID 1259386); also: nearly all actives have a fitted effect of over 30% in size; also: potency is read from the fitted curve at half-maximal effect
Summary of the method: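 Compounds tested at 15 concentrations for 22 h at 37C alongside 10.0nM (final) ICI-182,780 antagonist, in VM7Luc4E2 cells grown in phenol red-free, charcoal-stripped medium. Viability read by CellTiter-Fluor fluorescence after 1 h reagent incubation.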

[9] = molecular target: Progesterone receptor (Homo sapiens) (UniProt P06401); test: qHTS assay to identify small molecule agonists of the progesterone receptor (PR) signaling pathway (AID 1346784; calls by dose curve; also: nearly all actives have a fitted effect of over 30% in size)
Chain of Progesterone receptor (Homo sapiens) (P06401 whole entry, looked up): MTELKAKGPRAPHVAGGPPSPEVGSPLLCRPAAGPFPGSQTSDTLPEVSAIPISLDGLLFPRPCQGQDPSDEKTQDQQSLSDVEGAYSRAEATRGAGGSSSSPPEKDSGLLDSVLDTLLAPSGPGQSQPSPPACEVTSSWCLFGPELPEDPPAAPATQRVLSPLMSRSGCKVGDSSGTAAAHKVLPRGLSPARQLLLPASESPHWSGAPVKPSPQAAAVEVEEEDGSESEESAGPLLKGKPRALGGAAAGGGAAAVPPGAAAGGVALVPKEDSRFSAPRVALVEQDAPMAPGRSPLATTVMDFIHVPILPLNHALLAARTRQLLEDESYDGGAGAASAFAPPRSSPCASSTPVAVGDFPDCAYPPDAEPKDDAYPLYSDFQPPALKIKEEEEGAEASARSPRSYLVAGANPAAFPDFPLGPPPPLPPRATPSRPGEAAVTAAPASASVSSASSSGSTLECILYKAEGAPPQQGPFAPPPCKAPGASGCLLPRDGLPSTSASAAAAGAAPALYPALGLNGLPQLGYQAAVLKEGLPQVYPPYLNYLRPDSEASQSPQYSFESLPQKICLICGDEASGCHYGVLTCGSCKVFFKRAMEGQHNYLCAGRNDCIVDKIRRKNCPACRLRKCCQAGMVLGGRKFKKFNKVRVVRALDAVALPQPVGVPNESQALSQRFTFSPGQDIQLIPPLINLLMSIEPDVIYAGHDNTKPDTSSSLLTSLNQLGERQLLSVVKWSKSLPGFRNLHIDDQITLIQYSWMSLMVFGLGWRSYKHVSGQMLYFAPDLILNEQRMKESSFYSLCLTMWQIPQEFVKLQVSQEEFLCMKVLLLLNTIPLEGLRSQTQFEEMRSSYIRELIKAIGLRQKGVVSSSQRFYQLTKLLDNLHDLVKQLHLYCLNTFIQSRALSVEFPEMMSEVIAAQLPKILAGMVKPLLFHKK
Summary of the method: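 Agonist mode, quantitative HTS format in a HEK 293T line expressing a UAS-controlled beta-lactamase reporter; 16 hr compound exposure at 37C in 2% charcoal-stripped FBS, then LiveBLAzer B/G FRET fluorescence.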

[10] = qHTS assay to identify small molecule antagonists of the progesterone receptor (PR) signaling pathway - cell viability counter screen (AID 1346798); also: nearly all actives have a fitted effect of over 50% in size; also: potency is read from the fitted curve at half-maximal effect
Summary of the method: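 Same-well multiplex: after 16 hr at 37C with compound and R5020 stimulation, HEK293T cells carrying a UAS-bla reporter received LiveBLAzer substrate (2 hr RT), then CellTiter-Glo (30 min RT) for luminescent viability.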

[11] = qHTS assay to identify small molecule agonists of the progesterone receptor (PR) signaling pathway - cell viability counter screen (AID 1346799; calls by dose curve; also: nearly all actives have a fitted effect of over 45% in size; also: potency is read from the fitted curve at half-maximal effect)
Summary of the method: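 Counter screen for cytotoxicity: compound-treated PR-UAS-bla HEK293T cells (16 hr, 37C, 5% CO2) were assayed with CellTiter-Glo, luminescence measured after 30 min at room temperature.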

[12] = qHTS assay to identify small molecule antagonists of the TGF-beta/Smad signaling pathway - cell viability counter screen (AID 1346824); also: nearly all actives have a fitted effect of over 50% in size
Summary of the method: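 Cytotoxicity counter-screen run in the same wells as the beta-lactamase Smad reporter read: CellTiter-Glo luminescence after 30 min at room temperature. HEK 293T SBE-bla cells had 5 hr compound exposure at 37 C with TGF-beta1 (0.25 ng/mL stock).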

[13] = qHTS assay to identify small molecule agonists of the TGF-beta/Smad signaling pathway - cell viability counter screen (AID 1346829); also: top concentration of the series differs between compounds; nearly all actives have a fitted effect of over 45% in size
Summary of the method: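 In parallel with the Smad reporter read, viability of HEK 293T cells stably carrying SBE-bla is quantified by ATP luminescence following 5 hr compound treatment.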

[14] = qHTS assay to identify small molecule agonists of the TGF-beta/Smad signaling pathway (AID 1346859; active = well fitted activation curve with a large enough effect in the signal ratio in the repeat runs, not every such curve was filed as active; the % refers to the signal ratio; also: series mostly up to about 77 µM)
Summary of the method: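 Smad-responsive beta-lactamase reporter cells (HEK 293T) received compounds from DMSO stocks after overnight attachment, were incubated 5 hr, then treated 2 hr with FRET substrate before dual-emission fluorescence measurement (405 nm excitation).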

[15] = molecular target: Progesterone receptor (Homo sapiens) (UniProt P06401); test: qHTS assay to identify small molecule antagonists of the progesterone receptor (PR) signaling pathway (AID 1346795; active = well fitted inhibition curve with a large enough effect in the signal ratio in the repeat runs, not every such curve was filed as active; the % refers to the signal ratio; also: potency is read from the fitted curve at half-maximal effect)
Summary of the method: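 HEK293T PR-UAS-bla reporter cells in charcoal-stripped serum (2%) received compound after a 6 hr settling period, followed by R5020 agonist at 1 nM final; 16 hr incubation preceded the FRET substrate step and fluorescence measurement.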

[16] = molecular target: Thyrotropin-releasing hormone receptor (Homo sapiens) (UniProt P34981); test: qHTS assay to identify small molecule antagonists of the thyrotropin-releasing hormone receptor (TRHR) signaling pathway (AID 1346877; active = well fitted inhibition curve with a large enough effect in the repeat runs, not every such curve was filed as active; also: series mostly up to about 51 µM)
Chain of Thyrotropin-releasing hormone receptor (Homo sapiens) (P34981 whole entry, looked up): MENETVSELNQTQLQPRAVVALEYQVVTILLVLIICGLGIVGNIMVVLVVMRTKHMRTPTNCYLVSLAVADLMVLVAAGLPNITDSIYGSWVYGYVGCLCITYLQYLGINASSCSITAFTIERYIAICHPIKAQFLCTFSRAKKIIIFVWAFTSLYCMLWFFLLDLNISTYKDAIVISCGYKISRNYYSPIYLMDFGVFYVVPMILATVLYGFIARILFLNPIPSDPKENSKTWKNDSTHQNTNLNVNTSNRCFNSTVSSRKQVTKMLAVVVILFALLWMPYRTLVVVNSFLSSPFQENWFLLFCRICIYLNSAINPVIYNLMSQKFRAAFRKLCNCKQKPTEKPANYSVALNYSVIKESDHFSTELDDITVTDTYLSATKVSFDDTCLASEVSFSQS
Summary of the method: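 Antagonist mode: after a 5 min room-temperature compound exposure, cells were stimulated with 1 nM (final) TRH. Dye-loaded TRHR-HEK293 cells were used, and calcium-dependent fluorescence was followed for 3 min, with 15-point titrations run in triplicate.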

[17] = molecular target: Thyrotropin-releasing hormone receptor (Homo sapiens) (UniProt P34981); test: qHTS assay to identify small molecule agonists of the thyrotropin-releasing hormone receptor (TRHR) signaling pathway (AID 1346891; calls by dose curve;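 also: HEK293 cells expressing TRHR with calcium dye readout; series mostly up to about 58 µM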)
Summary of the method: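 Agonist-mode calcium mobilisation screen: TRHR-transfected HEK293 cells cultured overnight (18 h), dye-loaded for 2 h at 37 °C, exposed to compounds, and monitored by fluorescence for 3 min.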

[18] = molecular target: Estrogen receptor (Homo sapiens) (UniProt P03372); test: qHTS assay to identify small molecule agonists of the estrogen receptor alpha (ER-alpha) signaling pathway in the presence of an antagonist (AID 1259383; calls by dose curve; also: nearly all actives have a fitted effect of over 15% in size; also: potency is read from the fitted curve at half-maximal effect; as to activation: top concentration of the series differs between compounds)
Chain of Estrogen receptor (Homo sapiens) (P03372 whole entry, looked up): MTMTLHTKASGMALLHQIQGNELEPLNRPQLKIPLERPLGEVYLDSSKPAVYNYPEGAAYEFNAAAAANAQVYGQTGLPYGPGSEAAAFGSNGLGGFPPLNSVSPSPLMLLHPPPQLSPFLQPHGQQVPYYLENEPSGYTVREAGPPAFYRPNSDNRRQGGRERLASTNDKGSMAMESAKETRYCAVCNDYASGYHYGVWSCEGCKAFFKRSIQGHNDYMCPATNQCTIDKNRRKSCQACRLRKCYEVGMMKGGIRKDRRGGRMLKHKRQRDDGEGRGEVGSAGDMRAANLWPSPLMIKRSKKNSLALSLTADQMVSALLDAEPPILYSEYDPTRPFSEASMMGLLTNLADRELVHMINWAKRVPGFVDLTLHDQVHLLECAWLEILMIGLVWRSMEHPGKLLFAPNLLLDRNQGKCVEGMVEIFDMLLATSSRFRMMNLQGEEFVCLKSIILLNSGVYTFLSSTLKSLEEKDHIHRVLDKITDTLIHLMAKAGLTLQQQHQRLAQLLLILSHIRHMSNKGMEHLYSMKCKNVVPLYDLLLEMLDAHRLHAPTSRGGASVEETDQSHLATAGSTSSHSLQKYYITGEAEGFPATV
Summary of the method: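 Agonist-mode confirmation run in the presence of 10.0nM (final) ICI-182,780 antagonist. The reporter was ERE-driven luciferase in VM7Luc4E2 cells, grown in charcoal-stripped serum. Cells were exposed to 15-concentration compound series for 22hr, then ONE-Glo luminescence was read.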

[19] = molecular target: Thyrotropin receptor (Homo sapiens) (UniProt P16473); test: qHTS assay to identify small molecule antagonists of the thyroid stimulating hormone receptor (TSHR) signaling pathway (AID 1259385; calls by dose curve; also: nearly all actives have a fitted effect of over 20% in size; also: potency is read from the fitted curve at half-maximal effect)
Chain of Thyrotropin receptor (Homo sapiens) (P16473 whole entry, looked up): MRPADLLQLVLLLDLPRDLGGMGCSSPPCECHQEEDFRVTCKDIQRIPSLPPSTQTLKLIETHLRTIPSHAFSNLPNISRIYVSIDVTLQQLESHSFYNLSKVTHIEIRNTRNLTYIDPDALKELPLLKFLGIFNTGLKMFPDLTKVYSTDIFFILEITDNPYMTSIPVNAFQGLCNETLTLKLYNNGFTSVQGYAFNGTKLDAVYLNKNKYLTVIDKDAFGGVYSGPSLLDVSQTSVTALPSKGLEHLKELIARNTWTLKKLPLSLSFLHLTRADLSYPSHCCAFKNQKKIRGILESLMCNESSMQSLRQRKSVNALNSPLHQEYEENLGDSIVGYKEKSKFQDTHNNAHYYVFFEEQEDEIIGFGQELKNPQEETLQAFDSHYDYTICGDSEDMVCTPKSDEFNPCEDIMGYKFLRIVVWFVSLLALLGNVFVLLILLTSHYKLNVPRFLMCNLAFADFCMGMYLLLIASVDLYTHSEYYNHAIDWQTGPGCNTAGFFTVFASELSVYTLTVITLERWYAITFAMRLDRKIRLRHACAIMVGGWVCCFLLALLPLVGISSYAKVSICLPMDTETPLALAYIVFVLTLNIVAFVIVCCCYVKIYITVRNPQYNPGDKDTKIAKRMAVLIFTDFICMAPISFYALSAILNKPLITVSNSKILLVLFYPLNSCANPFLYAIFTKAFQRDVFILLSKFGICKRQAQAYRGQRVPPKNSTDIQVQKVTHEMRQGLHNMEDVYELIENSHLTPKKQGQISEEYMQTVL
Summary of the method: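 Antagonist mode: compound-treated TSHR-expressing HEK293 cells were stimulated with 1.5 ng/mL TSH (final) in presence of Ro20-1724 for 30 min at RT. HTRF cAMP detection after 1 h; each compound tested at 15 concentrations, triplicate.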

[20] = molecular target: Androgen receptor (Homo sapiens) (UniProt P10275); test: qHTS assay to identify small molecule agonists of the androgen receptor (AR) signaling pathway in the presence of an antagonist (AID 1259381; calls by dose curve; also: nearly all actives have a fitted effect of over 15% in size)
Chain of Androgen receptor (Homo sapiens) (P10275 whole entry, looked up): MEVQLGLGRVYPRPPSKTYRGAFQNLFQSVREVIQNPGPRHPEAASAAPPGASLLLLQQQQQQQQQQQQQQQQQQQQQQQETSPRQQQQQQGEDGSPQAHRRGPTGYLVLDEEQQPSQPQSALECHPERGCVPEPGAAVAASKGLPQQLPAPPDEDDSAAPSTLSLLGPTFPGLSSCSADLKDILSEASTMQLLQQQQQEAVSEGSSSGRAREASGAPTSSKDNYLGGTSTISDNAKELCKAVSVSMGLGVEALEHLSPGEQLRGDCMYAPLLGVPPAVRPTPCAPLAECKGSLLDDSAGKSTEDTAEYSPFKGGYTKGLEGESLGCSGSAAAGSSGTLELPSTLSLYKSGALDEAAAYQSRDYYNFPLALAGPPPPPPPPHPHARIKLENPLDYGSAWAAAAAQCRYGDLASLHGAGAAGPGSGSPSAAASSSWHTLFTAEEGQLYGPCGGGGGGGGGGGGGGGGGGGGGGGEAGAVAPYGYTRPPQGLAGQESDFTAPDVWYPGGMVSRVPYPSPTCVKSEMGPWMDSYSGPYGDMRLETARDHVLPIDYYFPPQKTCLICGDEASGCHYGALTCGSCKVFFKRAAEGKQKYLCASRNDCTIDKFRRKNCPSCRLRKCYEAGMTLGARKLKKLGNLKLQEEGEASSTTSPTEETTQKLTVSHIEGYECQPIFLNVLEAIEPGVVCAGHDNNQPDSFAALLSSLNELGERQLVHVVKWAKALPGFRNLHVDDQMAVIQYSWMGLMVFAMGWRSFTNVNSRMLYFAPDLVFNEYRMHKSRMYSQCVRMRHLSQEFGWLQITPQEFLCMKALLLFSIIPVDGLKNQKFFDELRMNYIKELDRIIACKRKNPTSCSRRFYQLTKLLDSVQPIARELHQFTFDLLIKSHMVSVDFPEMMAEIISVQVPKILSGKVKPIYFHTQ
Summary of the method: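 Agonist-mode confirmation run against 3.0 uM final nilutamide: compounds titrated at 15 concentrations onto MDA-kb2 MMTV-luciferase reporter cells. Luminescence measured with ONE-Glo following 16 hr incubation, 37C, 0% CO2.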

Measured: Potency

c1ccc2n[nH]nc2c1
not listed: [15] | [16] | [17] | [18] | [19] | [20]
inactive: all other assays above

CC(N)=O
not listed: [3] | [11] | [18] | [19] | [20]
inactive: all other assays above

O=C1Nc2ccccc2C1(c1ccc(O)cc1)c1ccc(O)cc1
active: [1] 34.4 µM | [3] 27.3 µM and 18.8 µM | [8] 1.37 µM and 944 nM | [15] 54.5 µM
not listed: [4] | [10] | [11] | [16] | [17] | [20]
inactive: all other assays above

O=C(O)c1cc(Cl)cc(Cl)c1
not listed: [15] | [19] | [20]
inactive: all other assays above

CCN(CC)CCOc1ccc(/C(=C(\Cl)c2ccccc2)c2ccccc2)cc1
inactive: [20] | [7] | [8] | [12] | [14]
active: [1] 17.6 µM | [3] 266 nM | [4] 44.2 µM and 29.8 µM | [5] 49.6 µM and 29.8 µM | [6] 44.2 µM and 29.8 µM | [19] 29.8 µM

CCOC(=O)C(C)C(C)=O (stereo unspecified)
not listed: [17] | [18] | [20]
inactive: all other assays above

O=c1n(CC2CO2)c(=O)n(CC2CO2)c(=O)n1CC1CO1 (stereo unspecified)
active: [1] 963 nM and 3.06 µM
not listed: [4] | [11] | [15] | [20]
inactive: all other assays above

CC(=O)C1=C(C)[C@@H]2C[C@@]3(C1)[C@H](C)CC[C@H]3C2(C)C
not listed: [15] | [19] | [20]
inactive: all other assays above

C=CC(=O)OCCCCCCOC(=O)C=C
active: [1] 19.6 µM and 19.3 µM | [3] 54500 nM | [5] 24.3 µM
not listed: [4] | [19]
inactive: all other assays above

CC(C)CCOC(=O)c1ccc(N(C)C)cc1
active: [18] 2.98 µM
not listed: [3] | [8] | [15] | [19] | [20]
inactive: all other assays above

CC(C)CCCCCCc1ccc(O)cc1
active: [5] 3.92 µM and 61.1 µM | [18] 15.6 µM and 27.3 µM | [10] 6.22 µM
5.54 µM (active) and inactive: [6]
4.94 µM (active) and inactive: [11]
24.8 µM (active) and inactive: [1]
27.8 µM (active) and inactive: [4] | [8]
inactive: [2] | [13] | [14] | [16] | [17]

Cc1c(O)cccc1C(=O)N[C@@H](CSc1ccccc1)[C@H](O)CN1C[C@H]2CCCC[C@H]2C[C@H]1C(=O)NC(C)(C)C
inactive: [20] | [7] | [19] | [9]
active: [1] 8.41 µM and 29.8 µM | [4] 53 µM and 23.7 µM | [5] 23.7 µM and 18.8 µM | [6] 16.8 µM and 23.7 µM | [8] 29.8 µM and 11.9 µM | [15] 13.3 µM and 21.1 µM | [10] 29.8 µM | [11] 26.6 µM

CCCCC/C=C/CC1CC(=O)OC1=O (stereo unspecified)
not listed: [2] | [3] | [20]
inactive: all other assays above
